Results as given in paper PMC12820563, “FoxP3 forms a head-to-head dimer in vivo and stabilizes its multimerization on adjacent microsatellites”.
Whole data set: some 16,000 sequences, median “rpm ratio (pull-down/input)” near 0.5, cut for the highest 2% near 5.5. The entries come from a sample that favours the highest values as a whole.

What follows are sequences tested against T1, MBP-FoxP3dN (Mus musculus, UniProt Q99JB6 188-423) (assay: PD-seq (MBP pull-down with sequencing); 20 mM Tris-HCl pH 7.5, 100 mM NaCl, 1.5 mM MgCl2, 0.4 uM protein, 0.1 uM dsDNA library, 30 min, room temperature, amylose pull-down; high values mean tight binding). Details: protein: recombinant; tags: His6-MBP; chain copies: 2; dsDNA, one strand shown.
T1 sequence: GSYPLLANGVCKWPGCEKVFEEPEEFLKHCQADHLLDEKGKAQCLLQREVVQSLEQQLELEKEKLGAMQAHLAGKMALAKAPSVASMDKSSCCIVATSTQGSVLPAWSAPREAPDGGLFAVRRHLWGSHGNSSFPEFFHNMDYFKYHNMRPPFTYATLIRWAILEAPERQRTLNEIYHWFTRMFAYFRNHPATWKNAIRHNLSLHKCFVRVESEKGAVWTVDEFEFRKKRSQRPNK
In short: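 The N-terminus-lacking fragment of mouse FoxP3 or FoxP1 carried a His6-MBP tag and was expressed in E. coli. At 0.4 µM it was incubated with 0.1 µM Klenow-filled degenerate double-stranded DNA library for 30 min at room temperature in Tris pH 7.5 buffer with NaCl and MgCl2, and complexes were caught on amylose resin, washed three times, released with proteinase K, PCR-barcoded and Illumina-sequenced. Binding is reads-per-million enrichment of pull-down over input with replicates pooled.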

| Sequence | binding signal |
| --- | --- |
| GATGATTGTTCTCCCAGCTGATGAATTGGTGCTTTCGAGTAAACAAATTTTCCTAATCTTTCTGTTCAAGCGCCATCTAC | 1.06 RPM ratio (pull-down/input) |
| GATGATTGTTCTCCCAGCTGATGAATTTTTGGAGTCGAGTAAACAAATTTTCCTAATCTTTCTGTTCAAGCGCCATCTAC | 0.23 RPM ratio (pull-down/input) |
| GATGATTGTTCTCCCAGCTGATGAATTGAGCATCTCGAGTAAACAAATTTTCCTAATCTTTCTGTTCAAGCGCCATCTAC | 6.26 RPM ratio (pull-down/input) |
| GATGATTGTTCTCCCAGCTGATGAATTCGGTCATTCGAGTAAACAAATTTTCCTAATCTTTCTGTTCAAGCGCCATCTAC | 0.728 RPM ratio (pull-down/input) |
| GATGATTGTTCTCCCAGCTGATGAATTTGTGTATTCGAGTAAACAAATTTTCCTAATCTTTCTGTTCAAGCGCCATCTAC | 6.95 RPM ratio (pull-down/input) |
| GATGATTGTTCTCCCAGCTGATGAATTTATATTGTCGAGTAAACAAATTTTCCTAATCTTTCTGTTCAAGCGCCATCTAC | 2.37 RPM ratio (pull-down/input) |
| GATGATTGTTCTCCCAGCTGATGAATTCAATTCGTCGAGTAAACAAATTTTCCTAATCTTTCTGTTCAAGCGCCATCTAC | 0.665 RPM ratio (pull-down/input) |
| GATGATTGTTCTCCCAGCTGATGAATTCTATAGCTCGAGTAAACAAATTTTCCTAATCTTTCTGTTCAAGCGCCATCTAC | 0.43 RPM ratio (pull-down/input) |
| GATGATTGTTCTCCCAGCTGATGAATTCTCGCATTCGAGTAAACAAATTTTCCTAATCTTTCTGTTCAAGCGCCATCTAC | 5.82 RPM ratio (pull-down/input) |
| GATGATTGTTCTCCCAGCTGATGAATTGTGTTCTTCGAGTAAACAAATTTTCCTAATCTTTCTGTTCAAGCGCCATCTAC | 2.39 RPM ratio (pull-down/input) |
| GATGATTGTTCTCCCAGCTGATGAATTGAGCGCATCGAGTAAACAAATTTTCCTAATCTTTCTGTTCAAGCGCCATCTAC | 1.34 RPM ratio (pull-down/input) |
| GATGATTGTTCTCCCAGCTGATGAATTATTGGAGTCGAGTAAACAAATTTTCCTAATCTTTCTGTTCAAGCGCCATCTAC | 0.296 RPM ratio (pull-down/input) |
| GATGATTGTTCTCCCAGCTGATGAATTATGACACTCGAGTAAACAAATTTTCCTAATCTTTCTGTTCAAGCGCCATCTAC | 2.61 RPM ratio (pull-down/input) |
| GATGATTGTTCTCCCAGCTGATGAATTAATGAGATCGAGTAAACAAATTTTCCTAATCTTTCTGTTCAAGCGCCATCTAC | 0.246 RPM ratio (pull-down/input) |
| GATGATTGTTCTCCCAGCTGATGAATTGCTGATGTCGAGTAAACAAATTTTCCTAATCTTTCTGTTCAAGCGCCATCTAC | 0.843 RPM ratio (pull-down/input) |
| GATGATTGTTCTCCCAGCTGATGAATTAGGGGTTTCGAGTAAACAAATTTTCCTAATCTTTCTGTTCAAGCGCCATCTAC | 0.738 RPM ratio (pull-down/input) |

| Sequence | binding signal |
| --- | --- |
| GATGATTGTTCTCCCAGCTGATGAATTATGCCTCTCGAGTAAACAAATTTTCCTAATCTTTCTGTTCAAGCGCCATCTAC | 6.22 RPM ratio (pull-down/input) |
| GATGATTGTTCTCCCAGCTGATGAATTGTTGTCTTCGAGTAAACAAATTTTCCTAATCTTTCTGTTCAAGCGCCATCTAC | 5.62 RPM ratio (pull-down/input) |
| GATGATTGTTCTCCCAGCTGATGAATTTATTTGATCGAGTAAACAAATTTTCCTAATCTTTCTGTTCAAGCGCCATCTAC | 2.62 RPM ratio (pull-down/input) |
| GATGATTGTTCTCCCAGCTGATGAATTGGGAGATTCGAGTAAACAAATTTTCCTAATCTTTCTGTTCAAGCGCCATCTAC | 0.372 RPM ratio (pull-down/input) |
| GATGATTGTTCTCCCAGCTGATGAATTATGTATTTCGAGTAAACAAATTTTCCTAATCTTTCTGTTCAAGCGCCATCTAC | 4.76 RPM ratio (pull-down/input) |
| GATGATTGTTCTCCCAGCTGATGAATTTCTGTTATCGAGTAAACAAATTTTCCTAATCTTTCTGTTCAAGCGCCATCTAC | 1.07 RPM ratio (pull-down/input) |
| GATGATTGTTCTCCCAGCTGATGAATTTTTTGTGTCGAGTAAACAAATTTTCCTAATCTTTCTGTTCAAGCGCCATCTAC | 0.531 RPM ratio (pull-down/input) |
| GATGATTGTTCTCCCAGCTGATGAATTTGCATATTCGAGTAAACAAATTTTCCTAATCTTTCTGTTCAAGCGCCATCTAC | 2.72 RPM ratio (pull-down/input) |
| GATGATTGTTCTCCCAGCTGATGAATTTGTGCATTCGAGTAAACAAATTTTCCTAATCTTTCTGTTCAAGCGCCATCTAC | 7.63 RPM ratio (pull-down/input) |
| GATGATTGTTCTCCCAGCTGATGAATTATGAATCTCGAGTAAACAAATTTTCCTAATCTTTCTGTTCAAGCGCCATCTAC | 2.3 RPM ratio (pull-down/input) |
| GATGATTGTTCTCCCAGCTGATGAATTGGTTTCCTCGAGTAAACAAATTTTCCTAATCTTTCTGTTCAAGCGCCATCTAC | 1.54 RPM ratio (pull-down/input) |
| GATGATTGTTCTCCCAGCTGATGAATTCACTTGTTCGAGTAAACAAATTTTCCTAATCTTTCTGTTCAAGCGCCATCTAC | 1.02 RPM ratio (pull-down/input) |
| GATGATTGTTCTCCCAGCTGATGAATTAGAAGGATCGAGTAAACAAATTTTCCTAATCTTTCTGTTCAAGCGCCATCTAC | 0.225 RPM ratio (pull-down/input) |
| GATGATTGTTCTCCCAGCTGATGAATTGTTTTTTTCGAGTAAACAAATTTTCCTAATCTTTCTGTTCAAGCGCCATCTAC | 4.84 RPM ratio (pull-down/input) |
| GATGATTGTTCTCCCAGCTGATGAATTCATGATGTCGAGTAAACAAATTTTCCTAATCTTTCTGTTCAAGCGCCATCTAC | 0.987 RPM ratio (pull-down/input) |
